Source: PubChem
An excerpt weighted towards active compounds, which were near 2.3% of everything screened.
POLB inh – blocks human DNA polymerase beta activity | P06746 | Pol beta primer extension/strand displacement, fluorescence kinetic | Potency, µM (highest dose often 114 µM), inactives show at the highest dose activity change, negative = inhibition, actives largely listed as inhibitors | 1.3% of 340,000 active | AID 485314; also: potency is read from the fitted curve at half-maximal effect; % is scaled to controls: 0 for no effect and ±100 for the full control effect
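Pol beta (10 nM) and compounds were preincubated 15 min at room temperature, then 50 nM substrate (final) started primer extension/strand displacement. Reads were taken at 0 and 10 min; concentration-response data were fitted to a four-parameter Hill equation.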
Pol kappa inh-1 – inhibitors of human DNA polymerase kappa. purified Pol kappa, fluorescent DNA synthesis assay, 10 min. Potency, µM (series often up to 107 µM), for the others: at the highest dose activity, negative = inhibition, most hits filed as inhibitors. 0.53% of 400,000 active. AID 588579; also: potency is read from the fitted curve at half-maximal effect; % is scaled to controls: 0 for no effect and ±100 for the full control effect
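10 nM Pol kappa was preincubated with compounds for 15 min at room temperature. Reaction started with 50 nM (final) substrate. Fluorescence read kinetically at 0 and 10 min.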
POLI inh – blocks human DNA polymerase iota activity. Pol iota fluorescent replication assay, 10 min. 1% of 390,000 active. Potency, µM (titrated, usually from 115 µM), inactives show at the highest dose activity, negative = inhibition, hits mostly inhibitors. Q9UNA4; also: potency is read from the fitted curve at half-maximal effect
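Fluorescent replication assay read twice, at 0 min and 10 min after adding 50 nM (final) substrate. Enzyme (10 nM) and compounds were first incubated 15 min at room temperature; enzyme-free buffer wells were negative controls.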
WRN helicase inh – blocks human WRN helicase | WRN helicase unwinding, fluorescent forked duplex, kinetic | Potency, µM (top dose mostly 114 µM), for the others: at the top dose activity change, negative = inhibition, actives largely listed as inhibitors | 0.46% of 360,000 active; also: potency is read from the fitted curve at half-maximal effect; % is scaled to controls: 0 for no effect and ±100 for the full control effect; nearly all actives have a fitted effect of over 55% in size
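Primary qHTS, 1536-well format. 20 nM WRN + compound, 15 min RT; start with 100 nM forked fluorophore/quencher duplex, 2 mM ATP (final); kinetic read ex 525/em 598 nm.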
Pol eta inh-1 – inhibitors of human DNA polymerase eta | Potency, µM (top dose mostly 114 µM), inactives show top-dose activity change, negative = inhibition, most hits filed as inhibitors | recombinant Pol eta, fluorescent DNA replication assay | AID 588591 | 1.2% of 390,000 active | Q9Y253; also: potency is read from the fitted curve at half-maximal effect; % is scaled to controls: 0 for no effect and ±100 for the full control effect
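Pol eta at 10 nM preincubated with compounds 15 min at room temperature; reaction started with fluorescent substrate (50 nM final) and read kinetically at 0 and 10 min.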
GALK inh confirm – confirmation of human galactokinase (GALK) inhibitors; shares compounds with Pol eta inh-1; purified GALK, Kinase-Glo ATP depletion luminescence; Potency, µM (top dose mostly 115 µM), without a hit: at the top dose activity, negative = inhibition, usual class: inhibitors; 70% of 150 active
Target sequence (P51570 whole entry, looked up): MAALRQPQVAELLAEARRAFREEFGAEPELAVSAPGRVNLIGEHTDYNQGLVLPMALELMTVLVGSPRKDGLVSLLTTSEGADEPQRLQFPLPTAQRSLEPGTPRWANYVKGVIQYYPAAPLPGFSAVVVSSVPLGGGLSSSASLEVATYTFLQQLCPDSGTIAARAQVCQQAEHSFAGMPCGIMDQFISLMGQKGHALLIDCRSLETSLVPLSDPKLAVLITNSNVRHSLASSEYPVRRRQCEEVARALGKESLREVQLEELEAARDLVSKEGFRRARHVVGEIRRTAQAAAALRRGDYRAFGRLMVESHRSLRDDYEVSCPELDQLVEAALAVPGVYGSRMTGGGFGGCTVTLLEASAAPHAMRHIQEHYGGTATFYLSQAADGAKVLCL
Redox cycling – redox cycling activity in phenol red-HRP assay | shares compounds with Pol eta inh-1 | Phenol red-HRP H2O2 redox cycling, absorbance 600 nm | Potency, µM (titrated, usually from 115 µM), for inactives: top-dose activity change, negative = H2O2 signal, actives largely listed as inhibitors | 40% of 150 active | AID 2035
HEK293 tox – reduces HEK-293 cell viability in GALK counter-screen; shares compounds with Pol eta inh-1; HEK-293 viability, ATP luminescence (CellTiter-Glo), 24/48 h; Potency, µM (highest dose often 46.1 µM), for inactives: at the top dose activity change, negative = cytotoxicity, hits mostly inhibitors; 10% of 170 active; AID 2547; also: potency is read from the fitted curve at half-maximal effect; % is scaled to controls: 0 for no effect and ±100 for the full control effect
Pol kappa inh-2 – confirmation of human DNA polymerase kappa inhibitors; shares compounds with Pol eta inh-1; purified Pol-kappa, fluorescent strand-displacement substrate; Potency, µM, actives largely listed as inhibitors; 76% of 920 active; AID 720501; also: potency is read from the fitted curve at half-maximal effect
Pol eta inh-2 – Pol eta (human) inhibition, cherry-pick confirmation | 64% of 2,600 active | Potency, µM, most hits filed as inhibitors | Pol eta primer extension, TAMRA/BHQ fluorescence, 10 min | shares compounds with Pol eta inh-1 | AID 720502; also: potency is read from the fitted curve at half-maximal effect
* marks the source's active call; other numbers are inactive results; ? = inconclusive; · = no result shown; [ ] = remark or other dose. Calls follow the shape of the dose curve; as a rule, active = well fitted curve in the direction sought with a large enough effect; inconclusive = small, poorly fitted or top-dose-only effect, or another doubt; inactive = no such curve, though single readings can be large; an effect the other way counts as inactive or inconclusive.

SMILES	POLB inh	Pol kappa inh-1	POLI inh	WRN helicase inh	Pol eta inh-1	Pol eta inh-2	others
CC(=O)Nc1ccc(/C=C/c2ccc3cccc([N+](=O)[O-])c3n2)cc1	-1%	8%	36%	-1%	3%	·
Cc1cc(C)cc(OCc2cc(=O)n3c(-c4ccccc4)csc3n2)c1	13µM*	?	?	·	?	?	Pol kappa inh-2=?
Cc1c(C)c2ccc(OC(C)C(=O)N[C@@H](Cc3c[nH]c4ccccc34)C(=O)O)c(C)c2oc1=O (some centres undefined)	30%	0%	-5%	-4%	-3%	·
CC(C)N1C(=O)S/C(=C\c2ccc(-c3ccc(Cl)c(C(=O)O)c3)o2)C1=O	0%	50µM*	?	?	8.9µM*	27*
O=C(Cn1cc(/C=C\[N+](=O)[O-])c2ccccc21)Nc1ccccc1	10%	-24%	21%	-5%	0%	·
Cc1ccccc1NC(=O)CSc1[nH]c(=O)cc(C)c1C#N	3%	?	?	-27%[57.1 µM]	20µM*	?
CCc1ccc(S(=O)(=O)N(C(=O)Oc2ccccc2)c2ccc3oc(C)c(C(=O)OC)c3c2)cc1	-19%	-5%	-4%	·	1%	·
COc1cc(Br)cc2cc(C(=O)N3CCN(C(=O)c4ccco4)CC3)c(=O)oc12	1%	?	32µM*	?	79µM*	85*
O=C(O)c1cccc(-c2ccc(/C=N/Nc3nn[nH]n3)o2)c1	?	?	27%	-19%	?	67*
COc1cc2c(NC3CCN(C)CC3)nc(N3CCCN(C)CC3)nc2cc1OCCN(C)CCN(C)C	·	-20%	-26%	·	·	·
Cc1ccc(NC(=O)c2c(NC(=O)C(F)(F)F)sc3c2CCCCC3)cc1	?	?	?	·	50µM*	?
Cn1cc(/C=C/c2ccc3ccccc3n2)c2ccccc21	·	2%	2%	·	·	·
CCOc1ccccc1OCC(=O)NCc1ccco1	28µM*	?	20µM*	?	79µM*	?
CN1CCN2c3ccccc3CC3(C(=O)OC(C)(C)OC3=O)C2C1 (centres undefined)	·	8%	14%	·	·	·
CCCCN1CC(O)C(O)C(O)C1CO (centres undefined)	·	5%[19.4 µM]	·	·	·	·
CCc1ccc2[nH]c(=O)c(CN(Cc3ccco3)Cc3nnnn3Cc3ccco3)cc2c1	·	-45%	?	·	·	·
O=C(Nc1ccc(NC(=O)C2CC2)cn1)c1ccccc1	-8%	4%	-16%	8%	-14%	·
CC(=O)c1cccc(S(=O)(=O)NCCCN2CCOCC2)c1	·	?	45µM*	-4%[11.6 µM]	20µM*	76*
Cc1c(C)c2c(C)nn(-c3ccccc3)c2[nH]c1=O	14%	-7%	27%	-1%	-18%	·
CC(C)(C)c1cccc(S(=O)(=O)N2CCN(c3nc(-c4cccs4)nc4ccccc34)CC2)c1	·	0%	11%	·	·	·
COc1ccccc1C=C1SC(=S)NC1=O	·	-28%	?	-23%	?	·
Nc1c(N(CCC2=CCCCC2)C(=O)Cc2ccccc2F)c(=O)[nH]c(=O)n1Cc1ccccc1	·	-5%	14%	0%	-8%	·
O=C(Nc1sc2c(c1C(=O)O)CCC2)C(=O)N1CCOCC1	?	-7%	?	-22%	20µM*	?
Cc1[nH]c2ccccc2c1C(=O)COC(=O)c1ccccc1SCC(=O)N1CCCC1	·	3%	-16%	·	·	·
Cc1ccc(S(=O)(=O)/N=C2/NC(=O)/C(=C/c3ccc(Br)o3)S2)cc1	?	?	?	?	22µM*	?
SMILES	POLB inh	Pol kappa inh-1	POLI inh	WRN helicase inh	Pol eta inh-1	Pol eta inh-2	others
Cc1ccccc1-c1n[nH]c(=S)n1/N=C/C=C/c1ccco1	-71%	18µM*	7.9µM*	?	22µM*	76*
C#CCOc1ccc(/C=C2/C(=O)N(c3cccc(C(=O)O)c3)N=C2C)cc1OC	13%	-23%	2µM*	?	50µM*	?
Cc1ccc(/C=C2\C(=N)N3N=C(CC(=O)N4CCCCC4)SC3=NC2=O)cc1	-21%	?	?	-2%[11.6 µM]	?	19*
O=C(COC(=O)CNC(=O)c1ccc([N+](=O)[O-])o1)Nc1ncc(Cl)cc1Cl	·	-21%	?	-7%[11.6 µM]	?	?
CCN1CCN(c2cc(C)c3cc(NC(=O)c4cc(OC)c(OC)c(OC)c4)ccc3n2)CC1	?	-13%[60.1 µM]	-24%	·	?	·
CC(C)C(CCNC(=O)CC(Cc1ccccc1)c1ccco1)c1ccco1 (centres undefined)	32µM*	?	?	-12%[11.6 µM]	79µM*	85*	Pol kappa inh-2=53*
O=C(Nc1nnc(S(=O)(=O)N2CCCc3ccccc32)s1)c1ccc(Cl)cc1	12%	3%	17%	·	?	·	Pol kappa inh-2=?
C=CCn1c(SCc2nc3sc(C(=O)O)c(C)c3c(=O)[nH]2)nnc1-c1ccc(C(C)(C)C)cc1	22µM*	35µM*	?	?	7.1µM*	30*	Pol kappa inh-2=12*
Cc1ccc(C)c(NC(=O)N2CCN(C(=O)c3nsc4ccccc34)CC2)c1	-1%	-1%[60.1 µM]	-3%	·	9%	·
CC1(C)CC(=O)C2=C(C1)NC(Nc1nc3ccccc3o1)=NC21CCCCC1	10%	9%	17%	-2%	-6%	·	HEK293 tox=-10%
CCCCNC(=O)C(CC)n1c(SCc2cccc(F)c2)nc2ccncc21 (centres undefined)	·	5%	2%	·	·	·
